Most compounds without a hit are left out; they make up all but 1.6% or so of the library.
DSG3 Ab inh = inhibitors of pemphigus antibody binding to human desmoglein-3; DSG3-coupled beads, scFv-anti-DSG3-GFP binding, flow cytometry; hits give low values; binding (percent of control), % at 10 µM; P32926; hit rate 0.48% among 310,000;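 active = binding more than 3 SD below its plate's average and above zero; inconclusive = below that plate limit but binding exactly zero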;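 note: hits lower antibody fragment binding to DSG3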
VLA-4 inh = inhibition in a human VLA-4 binding assay. VLA-4 expressing cells, ligand binding flow cytometry. inhibition, % (about 7 µM as worked out from the volumes in the protocol). hit rate 0.2% among 330,000; in the data active = inhibition above about 50%
GRK2 aptamer HTS = blocks RNA aptamer binding to human GRK2; bead flow cytometry, FAM-aptamer displacement from GRK2; inhibition of aptamer binding, % at 10 µM; hit rate 0.59% among 330,000;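 active = inhibition of aptamer binding above 40%, roughly 3 SD of noise, on plates passing a quality check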;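 note: median bead fluorescence of bound FAM aptamer so fluorescent compounds give negative values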
Target sequence (P25098 whole entry, looked up): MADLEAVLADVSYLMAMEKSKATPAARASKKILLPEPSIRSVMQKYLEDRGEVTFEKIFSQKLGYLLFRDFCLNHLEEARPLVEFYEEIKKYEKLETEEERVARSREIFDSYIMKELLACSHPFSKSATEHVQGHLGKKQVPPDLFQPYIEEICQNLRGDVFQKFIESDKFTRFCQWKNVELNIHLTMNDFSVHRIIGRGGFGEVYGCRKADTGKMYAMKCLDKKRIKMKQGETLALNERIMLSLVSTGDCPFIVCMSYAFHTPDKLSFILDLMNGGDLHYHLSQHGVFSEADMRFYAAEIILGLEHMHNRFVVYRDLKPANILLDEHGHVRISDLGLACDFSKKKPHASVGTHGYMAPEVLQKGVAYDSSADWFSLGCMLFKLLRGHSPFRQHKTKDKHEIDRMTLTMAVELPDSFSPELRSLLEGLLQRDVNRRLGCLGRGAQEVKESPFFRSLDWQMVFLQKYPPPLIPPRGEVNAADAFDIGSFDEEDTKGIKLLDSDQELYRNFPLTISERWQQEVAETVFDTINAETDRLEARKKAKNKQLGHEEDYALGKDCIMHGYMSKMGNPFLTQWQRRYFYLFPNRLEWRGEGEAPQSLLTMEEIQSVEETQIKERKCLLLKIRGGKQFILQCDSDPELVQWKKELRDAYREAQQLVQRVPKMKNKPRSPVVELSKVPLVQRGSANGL
PREPL inhibitor = human PREPL enzyme inhibition | Q4J6C6 | recombinant PREPL, fluorescence polarization activity-based probe | inhibition, % at 5.96 µM | hit rate 0.68% among 320,000;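 note: 0% = enzyme with DMSO and 100% = wells lacking enzyme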
JMJD2C inh = human JMJD2C demethylase inhibition; GST-JMJD2C(1-420) H3K9me3 demethylation, DELFIA europium; Q9H3R0; AID 2099; hit rate 0.069% among 330,000; inhibition, % at 2.35 µM;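 active = more than half of a compound's replicate wells show inhibition beyond 50%, single wells judged on their own value; inconclusive = some, but no more than half, of replicates pass 50% inhibition; inactive = no replicate passes 50% inhibition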;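 note: signal counts dimethyl H3K9 product captured on neutravidin plate; 0% = median of DMSO wells and 100% = 0.3 times that DMSO median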
PREPL confirm = human PREPL inhibition, confirmation | shares compounds with PREPL inhibitor | recombinant PREPL, fluorescence polarization activity probe | inhibition, % at 5.96 µM | hit rate 67% among 2,000 | AID 2803;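 note: 0% = protein with DMSO and 100% = wells lacking protein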
The depositor's hits bear a star. Cut-off read from the data, not from the text of the source, unless noted: active = inhibition above about 43%; inactive = the rest.

What do the screens show for `CC(C)C[C@@H]1NC(=O)[C@H](Cc2ccc(O)cc2)NC(=O)[C@H](CCC(N)=O)NC(=O)c2cc([N+](=O)[O-])cc(I)c2NCC[C@@H](C(N)=O)NC1=O`?
PREPL inhibitor: -1.2; JMJD2C inh: -2.5

How did Clc1nc(CN2CCCCC2)nc2sc3c(c12)CCC3 do in these assays?
DSG3 Ab inh: 104.8; VLA-4 inh: 5.7; GRK2 aptamer HTS: 0.0; PREPL inhibitor: 7.1; JMJD2C inh: -1.2

What do the screens show for `O=C(Nc1cccc(Cl)c1)c1ccncc1`?
DSG3 Ab inh: 103.0; VLA-4 inh: 4.4; GRK2 aptamer HTS: 1.0; PREPL inhibitor: -12.4; JMJD2C inh: 16.4

How did CC1=Nc2nc(N3CCCCC3)c(C#N)c3c4c(nc(c23)N1)N(c1ccc(C(C)C)cc1)C(=O)C4 do in these assays?
DSG3 Ab inh: 98.4; VLA-4 inh: -96.2; GRK2 aptamer HTS: 0.0; PREPL inhibitor: 98.7*; JMJD2C inh: -5.5; PREPL confirm: 71.6*

What do the screens show for `C=CCNC(=O)NC(=O)Cn1c(=O)c2c(ncn2CC)n(Cc2ccccc2)c1=O`?
DSG3 Ab inh: 95.2; VLA-4 inh: 6.5; GRK2 aptamer HTS: 1.0; PREPL inhibitor: 10.8; JMJD2C inh: -15.7

What do the screens show for `CCO/C(=C/c1sc2ccc(OC)cc2[n+]1CCCS(=O)(=O)[O-])CC`?
VLA-4 inh: -2.7; GRK2 aptamer HTS: 0.0; PREPL inhibitor: -1.3; JMJD2C inh: 1.5

How did CCOc1ccc(-c2cc(C(=O)NCCCN3CCCC3)c3ccccc3n2)cc1 do in these assays?
VLA-4 inh: -4.0; GRK2 aptamer HTS: 0.0; PREPL inhibitor: -0.2; JMJD2C inh: -47.1

How did COc1ccc(CNC(=O)Cn2nc([N+](=O)[O-])c(Br)c2C)cc1OC do in these assays?
DSG3 Ab inh: 91.4; VLA-4 inh: 27.7; GRK2 aptamer HTS: 0.0; PREPL inhibitor: 2.6; JMJD2C inh: -2.2

How did CCOc1cc(/C=C2\C(=N)N3N=C(N4CCCCC4)SC3=NC2=O)ccc1OC(=O)c1ccco1 do in these assays?
DSG3 Ab inh: 109.9; VLA-4 inh: -21.4; GRK2 aptamer HTS: 3.0; PREPL inhibitor: 50.7*; JMJD2C inh: -2.1; PREPL confirm: 59.5*

What do the screens show for `C#CCOCCOCCOCCNc1nc(N2CCN(C(=O)[C@H](CCCN=C(N)N)n3cc(C(N)[C@H](C)CC)nn3)CC2)nc(N2CCN(C(=O)[C@H](CCCN=C(N)N)n3cc(C(N)[C@@H](C)CC)nn3)CC2)n1` (stereo partly drawn)?
DSG3 Ab inh: 107.9; VLA-4 inh: 6.8; GRK2 aptamer HTS: 0.0; PREPL inhibitor: 44.1*; JMJD2C inh: 23.7; PREPL confirm: 33.4

How did Cc1ccc(C)c(NC(=O)COC(=O)c2cccc3c2C(=O)c2ccccc2C3=O)c1 do in these assays?
DSG3 Ab inh: 97.1; VLA-4 inh: -24.2; GRK2 aptamer HTS: 3.0; PREPL inhibitor: 60.1*; JMJD2C inh: -1.6; PREPL confirm: 47.0*

How did NNC(=O)Cn1c(COc2ccc(Cl)cc2)nc2ccccc21 do in these assays?
DSG3 Ab inh: 132.1; VLA-4 inh: -7.0; GRK2 aptamer HTS: 1.0; PREPL inhibitor: -6.2; JMJD2C inh: -1.5

What do the screens show for `CCN(CC)CC(=O)NN(Cc1ccccc1)c1ccccc1`?
VLA-4 inh: 7.2; GRK2 aptamer HTS: 2.0; PREPL inhibitor: -19.4; JMJD2C inh: 16.3

What do the screens show for `O=c1[nH]n2c(=O)c3c([nH]c2c1N=Nc1cccc(Cl)c1)CCC3`?
DSG3 Ab inh: 110.5; VLA-4 inh: 33.5; GRK2 aptamer HTS: 12.0; PREPL inhibitor: 26.8; JMJD2C inh: 5.0

Results for O=C(CSc1nnc(Nc2ccccc2F)s1)NCc1ccco1 ?
DSG3 Ab inh: 111.3

What do the screens show for `NC(=O)c1ccc(-n2nnnc2SCC(=O)NC2CCCCC2)cc1`?
DSG3 Ab inh: 104.7; VLA-4 inh: -5.1; GRK2 aptamer HTS: 1.0; PREPL inhibitor: 3.6; JMJD2C inh: -16.1

Results for Cc1c(C(=O)N2CCN(Cc3ccc4c(c3)OCO4)CC2)sc2ncnc(N3CCN(c4ccccc4F)CC3)c12 ?
DSG3 Ab inh: 106.5; VLA-4 inh: -5.5; GRK2 aptamer HTS: 0.0; PREPL inhibitor: 48.0*; JMJD2C inh: 2.7; PREPL confirm: 44.2*

How did N#C/C(=C\c1ccc(-c2ccc([N+](=O)[O-])cc2)o1)C(=O)Nc1nc(-c2cccs2)cs1 do in these assays?
DSG3 Ab inh: 74.9; VLA-4 inh: 5.8; GRK2 aptamer HTS: 4.0; PREPL inhibitor: 11.2; JMJD2C inh: 10.4

How did CCN1CCN(C(=O)C(C)Nc2ccc(OC)cc2OC)CC1 (stereo not drawn) do in these assays?
DSG3 Ab inh: 99.8; VLA-4 inh: -5.0; GRK2 aptamer HTS: 21.0; PREPL inhibitor: 50.4*; JMJD2C inh: -16.7; PREPL confirm: 46.0*

How did Cc1ccc(Nc2nc(N)nc(CSC(=S)N3CCN(c4ccccc4)CC3)n2)cc1 do in these assays?
DSG3 Ab inh: 114.2; VLA-4 inh: -0.2; GRK2 aptamer HTS: 0.0; PREPL inhibitor: 63.9*; JMJD2C inh: 1.9; PREPL confirm: 33.9

How did COc1ccc(S(=O)(=O)NC(Cc2cnc[nH]2)C(=O)O)cc1 (stereo not drawn) do in these assays?
VLA-4 inh: 37.8; GRK2 aptamer HTS: 0.0; PREPL inhibitor: 4.8; JMJD2C inh: -0.7

Results for COc1ccc(-[n+]2c(C)cc(/C=C3\Sc4ccccc4N3C)cc2C)cc1 ?
DSG3 Ab inh: 139.3; VLA-4 inh: inactive; GRK2 aptamer HTS: 79.0*; PREPL inhibitor: 69.7*; JMJD2C inh: -8.6; PREPL confirm: 69.5*

Results for Cc1ccc(S(=O)(=O)C2(C(=O)NC3CCCCC3C)CC2)cc1 (stereo not drawn) ?
DSG3 Ab inh: 101.8; VLA-4 inh: 4.4; GRK2 aptamer HTS: 0.0; PREPL inhibitor: -0.4; JMJD2C inh: 1.5

Results for CCCOc1ccc(CNC(=O)CCC(=O)n2ncc3cc(C)ccc32)cc1 ?
DSG3 Ab inh: 97.0; VLA-4 inh: -4.2; GRK2 aptamer HTS: 0.0; PREPL inhibitor: 0.3; JMJD2C inh: 2.5

How did O=C(COc1ccccc1)Nc1ccc(N2CCN(C(=O)c3ccco3)CC2)cc1 do in these assays?
VLA-4 inh: 6.0; GRK2 aptamer HTS: 0.0; PREPL inhibitor: 42.1; JMJD2C inh: 13.9

Results for O=C(c1cc([N+](=O)[O-])ccc1Cl)N1CCN(c2ccc([N+](=O)[O-])cc2)CC1 ?
DSG3 Ab inh: 95.5; VLA-4 inh: 10.6; GRK2 aptamer HTS: 0.0; PREPL inhibitor: 64.8*; JMJD2C inh: 6.4; PREPL confirm: 58.2*

What do the screens show for `c1cncc(CNc2ccc3c(c2)OCO3)c1`?
DSG3 Ab inh: 99.5; VLA-4 inh: 17.5; GRK2 aptamer HTS: 0.0; PREPL inhibitor: 44.4*; JMJD2C inh: -0.7; PREPL confirm: 52.4*

What do the screens show for `CCN(CCCNC(=O)C1c2ccccc2C(=O)N(CCOC)C1c1ccc(F)cc1)Cc1ccccc1` (stereo not drawn)?
DSG3 Ab inh: 100.5; VLA-4 inh: 3.1; GRK2 aptamer HTS: 0.0; PREPL inhibitor: 49.1*; JMJD2C inh: -21.5; PREPL confirm: 17.0

How did CC(C)(C)[C@H]1COC(=O)[C@@H](Cc2ccc(F)cc2)CC/C=C/C[C@@H](CC(=O)N[C@H](CO)Cc2ccccc2)C(=O)N1 do in these assays?
DSG3 Ab inh: 100.5; VLA-4 inh: 8.6; GRK2 aptamer HTS: 0.0; PREPL inhibitor: 47.2*; JMJD2C inh: 2.2; PREPL confirm: 41.1

Assay outcomes: PubChem BioAssay, several laboratories
